Reference: PubChem BioAssay
Values without a mark were called inactive. Active and inactive are the calls of the source.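 The calls were made as follows, unless noted: active = mean inhibition above 46.68%, the untreated control wells mean plus 3 SD; inactive = the rest.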

Legend:
[1] = biological target: Nuclear receptor coactivator 3 (Homo sapiens) (UniProt Q9Y6Q9); test: NCOA3 GAL4-fusion reporter inhibition – cell-based, luminescence, quadruplicate, confirmation (AID 588792;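 active = mean inhibition over 43.08%, the solvent-only control mean plus 3 SD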;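 also: 0% = DMSO treated cells and 100% = gossypol at 36 µM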); conditions: HEK293 GAL4-SRC3 luciferase reporter, at 3.6 µM, active compounds read high
[2] = test system: transactivating tegument protein VP16 (Human herpesvirus 1), Gal4-VP16 luciferase reporter; test: repression of VP16-driven luciferase reporter – cell-based, luminescence, high throughput, counter-screen for SRC3 inhibitor project (AID 588794; in the data active = inhibition above about 30%); conditions: mammalian cells, at 3.6 µM, active compounds read high
[3] = biological target: Nuclear receptor coactivator 1 (Homo sapiens) (UniProt Q15788); test: NCOA1 GAL4-fusion reporter inhibition – cell-based, luminescence, quadruplicate, confirmation (AID 588820); conditions: HEK293 GAL4-SRC1 luciferase reporter, at 3.6 µM, active compounds read high;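 also: 0% = DMSO wells and 100% = gossypol 36 µM treated wells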
[4] = repression of VP16-driven luciferase reporter – cell-based, luminescence, high throughput, counter-screen for SRC1 inhibitor project (AID 588824; in the data active = inhibition above about 25%); conditions: cell-based VP16 transactivation luciferase luminescence; at 3.6 µM; active compounds read high
[5] = StAR promoter reporter inhibitors, counter-screen for LRH-1 inverse agonist project, cell-based, luminescence, high throughput (AID 651611; in the data active = inhibition above about 28%); conditions: StAR promoter luciferase reporter counterscreen, at 3.6 µM, active compounds read high
[6] = biological target: Nuclear receptor subfamily 5 group A member 2 (Homo sapiens) (UniProt O00482); test: NR5A2 activity suppression in reporter cells – cell-based, luminescence, confirmation (AID 651613; in the data active = inhibition above about 42%;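 also: HEK293T cells co-transfected with LRH-1 and StAR promoter luciferase reporter; 0% = vehicle wells and 100% = parental cells lacking receptor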); conditions: cell-based LRH-1 luciferase reporter, inverse agonism; at 3.6 µM; active compounds read high
[7] = biological target: Steroidogenic factor 1 (Homo sapiens) (UniProt Q13285); test: inverse agonism at SF1 nuclear receptor – cell-based, luminescence, high throughput, counter-screen for LRH-1 inverse agonist project (AID 651614; in the data active = inhibition above about 44%;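 also: cells cotransfected with StAR promoter reporter and SF1 expression vector; 0% = vehicle on cells with receptor and 100% = vehicle on cells lacking receptor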); conditions: cell-based SF1 luciferase reporter, at 3.6 µM, active compounds read high
[8] = compounds suppressing VP16-driven luciferase signal – cell-based, luminescence, high throughput, counter-screen for LRH-1 inverse agonist project (AID 651615; in the data active = inhibition above about 33%); conditions: Gal4-VP16 luciferase reporter cells, at 3.6 µM, active compounds read high
[9] = test system: transactivating tegument protein VP16 (Human herpesvirus 1); test: compounds suppressing VP16-driven luciferase signal – cell-based, luminescence, single concentration, counter-screen for SRC2 inhibitor project (AID 652007; in the data active = inhibition above about 36%); conditions: cell-based VP16 transactivation luciferase reporter, at 8.9 µM, active compounds read high
[10] = biological target: Nuclear receptor coactivator 2 (Homo sapiens) (UniProt Q15596); test: inhibition of GAL4-SRC2 driven luciferase expression – cell-based, luminescence, HEK293, triplicate, confirmation (AID 652008;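 active = mean inhibition above 46.5%, the solvent-only control mean plus 3 SD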;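 also: 0% = DMSO-treated cells and 100% = Gossypol at 36 µM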); conditions: HEK293 GAL4-SRC2 luciferase reporter, at 8.9 µM, active compounds read high

Chain of Nuclear receptor coactivator 3 (Homo sapiens) (Q9Y6Q9 whole entry, looked up, the tested form may be a part): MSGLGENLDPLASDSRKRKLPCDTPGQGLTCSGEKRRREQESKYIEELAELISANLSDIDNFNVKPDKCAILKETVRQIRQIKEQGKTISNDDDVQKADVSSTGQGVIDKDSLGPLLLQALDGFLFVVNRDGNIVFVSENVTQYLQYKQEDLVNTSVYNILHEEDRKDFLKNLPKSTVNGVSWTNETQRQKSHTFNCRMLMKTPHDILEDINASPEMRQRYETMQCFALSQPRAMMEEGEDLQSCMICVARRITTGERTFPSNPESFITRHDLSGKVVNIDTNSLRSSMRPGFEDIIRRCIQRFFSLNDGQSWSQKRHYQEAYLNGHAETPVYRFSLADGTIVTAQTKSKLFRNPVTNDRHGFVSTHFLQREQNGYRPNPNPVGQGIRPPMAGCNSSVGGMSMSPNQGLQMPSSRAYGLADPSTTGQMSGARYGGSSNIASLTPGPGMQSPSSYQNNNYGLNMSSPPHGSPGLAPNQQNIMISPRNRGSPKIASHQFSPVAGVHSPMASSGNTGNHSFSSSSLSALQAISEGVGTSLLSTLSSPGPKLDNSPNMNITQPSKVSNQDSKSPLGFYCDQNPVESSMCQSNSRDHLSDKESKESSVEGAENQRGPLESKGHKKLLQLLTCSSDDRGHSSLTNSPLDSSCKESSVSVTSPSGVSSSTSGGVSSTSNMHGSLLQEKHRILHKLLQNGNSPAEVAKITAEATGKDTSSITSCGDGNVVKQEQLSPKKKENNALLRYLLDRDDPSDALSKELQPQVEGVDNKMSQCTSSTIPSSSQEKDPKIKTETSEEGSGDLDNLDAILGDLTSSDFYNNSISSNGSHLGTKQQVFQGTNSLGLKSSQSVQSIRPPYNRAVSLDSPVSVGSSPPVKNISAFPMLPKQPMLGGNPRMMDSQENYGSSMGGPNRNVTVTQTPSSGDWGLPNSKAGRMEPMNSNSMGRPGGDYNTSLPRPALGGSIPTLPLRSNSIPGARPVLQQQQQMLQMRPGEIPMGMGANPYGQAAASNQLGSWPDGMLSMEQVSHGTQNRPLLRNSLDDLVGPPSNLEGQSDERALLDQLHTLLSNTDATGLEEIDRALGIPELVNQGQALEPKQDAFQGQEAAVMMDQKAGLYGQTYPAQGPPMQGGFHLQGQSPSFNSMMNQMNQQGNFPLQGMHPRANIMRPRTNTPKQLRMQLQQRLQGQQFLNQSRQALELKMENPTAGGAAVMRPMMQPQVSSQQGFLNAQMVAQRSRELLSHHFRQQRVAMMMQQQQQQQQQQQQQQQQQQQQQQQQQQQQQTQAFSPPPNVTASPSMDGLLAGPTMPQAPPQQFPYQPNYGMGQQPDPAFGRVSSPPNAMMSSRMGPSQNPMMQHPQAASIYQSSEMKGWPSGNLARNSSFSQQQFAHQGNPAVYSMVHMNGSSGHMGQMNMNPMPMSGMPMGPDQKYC
Chain of Nuclear receptor subfamily 5 group A member 2 (Homo sapiens) (O00482 whole entry, looked up): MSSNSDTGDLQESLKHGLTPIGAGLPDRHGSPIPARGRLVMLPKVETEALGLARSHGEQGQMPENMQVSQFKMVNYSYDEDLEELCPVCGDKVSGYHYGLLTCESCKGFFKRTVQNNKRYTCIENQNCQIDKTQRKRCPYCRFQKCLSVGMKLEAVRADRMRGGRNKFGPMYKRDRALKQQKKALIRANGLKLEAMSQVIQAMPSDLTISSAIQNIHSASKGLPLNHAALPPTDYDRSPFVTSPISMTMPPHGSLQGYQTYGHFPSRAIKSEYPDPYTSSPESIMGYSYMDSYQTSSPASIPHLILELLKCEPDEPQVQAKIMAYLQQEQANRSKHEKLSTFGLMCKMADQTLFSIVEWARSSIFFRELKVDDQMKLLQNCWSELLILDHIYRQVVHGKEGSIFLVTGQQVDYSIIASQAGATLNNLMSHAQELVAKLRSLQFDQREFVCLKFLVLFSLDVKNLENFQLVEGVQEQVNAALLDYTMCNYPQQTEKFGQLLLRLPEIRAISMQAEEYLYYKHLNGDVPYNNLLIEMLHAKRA
Chain of Steroidogenic factor 1 (Homo sapiens) (Q13285 whole entry, looked up, the tested form may be a part): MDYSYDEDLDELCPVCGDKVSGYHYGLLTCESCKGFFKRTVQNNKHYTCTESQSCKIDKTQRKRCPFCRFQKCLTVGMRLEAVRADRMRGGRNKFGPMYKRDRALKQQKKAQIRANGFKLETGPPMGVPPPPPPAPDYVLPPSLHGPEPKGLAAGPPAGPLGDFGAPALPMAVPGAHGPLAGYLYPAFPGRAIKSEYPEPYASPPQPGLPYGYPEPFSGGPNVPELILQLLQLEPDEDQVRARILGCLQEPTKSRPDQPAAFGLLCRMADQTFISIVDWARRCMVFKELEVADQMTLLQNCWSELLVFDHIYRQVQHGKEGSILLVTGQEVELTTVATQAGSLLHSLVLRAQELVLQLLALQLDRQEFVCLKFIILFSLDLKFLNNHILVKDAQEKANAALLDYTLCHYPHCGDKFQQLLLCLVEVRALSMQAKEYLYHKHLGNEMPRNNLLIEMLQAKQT
Chain of Nuclear receptor coactivator 1 (Homo sapiens) (Q15788 whole entry, looked up, the tested form may be a part): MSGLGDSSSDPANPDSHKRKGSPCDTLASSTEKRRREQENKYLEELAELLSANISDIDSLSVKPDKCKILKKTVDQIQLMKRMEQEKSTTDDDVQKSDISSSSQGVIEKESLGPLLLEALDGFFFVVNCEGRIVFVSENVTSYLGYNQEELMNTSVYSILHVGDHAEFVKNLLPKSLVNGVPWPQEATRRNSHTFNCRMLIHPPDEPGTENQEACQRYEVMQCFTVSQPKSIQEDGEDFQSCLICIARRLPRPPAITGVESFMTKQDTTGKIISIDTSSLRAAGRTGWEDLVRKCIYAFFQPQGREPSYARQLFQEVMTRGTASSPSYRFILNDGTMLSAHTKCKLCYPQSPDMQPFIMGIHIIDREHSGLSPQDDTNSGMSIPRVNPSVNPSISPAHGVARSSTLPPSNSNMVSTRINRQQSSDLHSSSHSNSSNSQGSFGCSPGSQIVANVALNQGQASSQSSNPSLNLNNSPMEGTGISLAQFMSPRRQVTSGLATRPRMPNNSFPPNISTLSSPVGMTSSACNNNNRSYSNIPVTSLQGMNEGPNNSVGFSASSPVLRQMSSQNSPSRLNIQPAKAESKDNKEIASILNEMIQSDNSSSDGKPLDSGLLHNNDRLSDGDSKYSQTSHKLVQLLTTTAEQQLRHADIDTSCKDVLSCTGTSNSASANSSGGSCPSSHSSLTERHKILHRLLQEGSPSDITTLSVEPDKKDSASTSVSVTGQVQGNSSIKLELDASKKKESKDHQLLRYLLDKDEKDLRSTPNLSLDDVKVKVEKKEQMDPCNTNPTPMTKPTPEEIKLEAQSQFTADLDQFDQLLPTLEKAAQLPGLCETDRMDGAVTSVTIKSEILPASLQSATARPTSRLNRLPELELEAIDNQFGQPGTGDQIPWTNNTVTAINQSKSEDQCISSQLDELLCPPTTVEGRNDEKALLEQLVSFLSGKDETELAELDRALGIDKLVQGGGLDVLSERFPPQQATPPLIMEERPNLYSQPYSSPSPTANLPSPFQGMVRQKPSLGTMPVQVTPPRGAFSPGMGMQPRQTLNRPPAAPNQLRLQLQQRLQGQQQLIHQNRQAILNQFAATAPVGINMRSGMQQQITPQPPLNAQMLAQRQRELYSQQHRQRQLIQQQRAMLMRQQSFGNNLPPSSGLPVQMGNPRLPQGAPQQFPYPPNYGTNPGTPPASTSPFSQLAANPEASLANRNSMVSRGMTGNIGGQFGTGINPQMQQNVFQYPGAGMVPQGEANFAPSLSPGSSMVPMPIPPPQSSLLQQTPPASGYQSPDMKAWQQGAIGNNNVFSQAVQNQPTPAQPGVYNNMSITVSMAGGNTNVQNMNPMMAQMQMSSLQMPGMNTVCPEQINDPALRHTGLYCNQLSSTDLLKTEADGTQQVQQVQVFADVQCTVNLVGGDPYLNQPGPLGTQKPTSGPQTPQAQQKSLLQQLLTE

Row | SMILES | inhibition [1] | inhibition [2] | inhibition [3] | inhibition [4] | inhibition [5] | inhibition [6] | inhibition [7] | inhibition [8] | inhibition [9] | inhibition [10]
1 | Cc1ccc(NC(=O)c2cc(C)n(-c3ccccc3)c2C)cc1 | 43.4% (active) | 23.7% | 1.09% | -11.4% | 45.2% (active) | -63.5% | 20.4% | -42.7% | 61.3% (active) | 69.8% (active)
2 | Cc1c(/C(O)=C2/C(=O)C(=O)N(Cc3cccnc3)C2c2ccccn2)cnn1-c1ccccc1 (stereo not given) | 38.2% | 3.13% | 20.1% | -13.8% | 42% (active) | 23.4% | 36.8% | 7.05% | 11.9% | 52.3% (active)
3 | COc1cc(C(=O)/C=C/c2cccnc2)c([N+](=O)[O-])cc1OC | 33.2% | 45.3% (active) | 29.4% | 48.8% (active) | 59.3% (active) | 59.1% (active) | 56.7% (active) | 68.5% (active) | 18.2% | 45.8%
4 | COc1cc(SC)ccc1C(=O)Nc1nc2ccccc2[nH]1 | 92.1% (active) | 90% (active) | 85.9% (active) | 89.4% (active) | 95.1% (active) | 103% (active) | 96.5% (active) | 92.6% (active) | 96.4% (active) | 99.5% (active)
5 | O=C(NC1CCCCC1)C(c1cccnc1)N(C(=O)CCl)c1ccccc1Cl (stereo not given) | 81.8% (active) | 64% (active) | 67.1% (active) | 59.1% (active) | 54.7% (active) | 70.4% (active) | 67.5% (active) | 64.8% (active) | 38.6% (active) | 55.5% (active)
6 | CC(C)(C)OC(=O)NCCCCCc1cn([C@@H](CO)C(=O)NCCCCCCCCCCC(=O)N2CCN(C(=O)OC(C)(C)C)CC2)nn1 | 23.4% | 66.8% (active) | 0.34% | 71.4% (active) | 59.5% (active) | 69.4% (active) | 69.9% (active) | 80.6% (active) | 55% (active) | 48.7% (active)
7 | Nc1ncnc2c(C3OC(CO)C(O)C3O)scc12 (stereo not given) | 90.7% (active) | 95.1% (active) | 78.5% (active) | 94.9% (active) | 89.2% (active) | 107% (active) | 96.5% (active) | 92.9% (active) | 62.8% (active) | 57.2% (active)
8 | CCCC(=O)Nc1ccc(C(=O)N/N=C/c2ccc([N+](=O)[O-])o2)cc1 | 88.8% (active) | 69.5% (active) | 74.8% (active) | 66.5% (active) | 86.9% (active) | 102% (active) | 95.1% (active) | 80.5% (active) | 23.3% | 53.8% (active)
9 | CC(O)CC(=O)OC[C@]12CC[C@H]3[C@@](C)(CC[C@H]4C(C)(C)CCC[C@]34C)[C@@H]1CC(C1=CC(=O)OC1O)O2 (stereo not given in full) | 30.2% | 53.4% (active) | 31% | 43.4% (active) | 51.2% (active) | 76.6% (active) | 80.5% (active) | 75.2% (active) | 50.6% (active) | -41%
10 | CC(C)(C)c1ccc(C(=O)O/N=C(\N)c2ccccn2)cc1 | 85.4% (active) | 77.2% (active) | 64.9% (active) | 67.5% (active) | 61.1% (active) | 45.8% (active) | 58.5% (active) | 62.5% (active) | 83.1% (active) | 94.4% (active)
11 | CC[C@@]1(O)C(=O)OCc2c1cc1n(c2=O)Cc2cc3c(N)cccc3nc2-1 | 91.8% (active) | 77.3% (active) | 58.2% (active) | 74.7% (active) | 84.6% (active) | 104% (active) | 92% (active) | 77.2% (active) | 30.5% | 51.9% (active)
12 | COc1ccc2c(c1)-c1c(ssc1=S)C(C)(C)N2 | 73.3% (active) | 54.6% (active) | 64% (active) | 50.3% (active) | 28.7% (active) | 46.7% (active) | 41.5% | 67.9% (active) | 6.45% | 49.7% (active)
13 | COc1ccc(/C=C2\SC(=O)N(CCCC(=O)Nc3cc(Cl)ccc3C(=O)O)C2=O)cc1 | 86.5% (active) | 77% (active) | 75.5% (active) | 70.3% (active) | 83.7% (active) | 94% (active) | 82% (active) | 75.7% (active) | 93.9% (active) | 97.8% (active)
14 | COCCn1c(C)cc(C2=NNC(=Nc3ccccc3F)SC2)c1C | 57.4% (active) | 52.3% (active) | 60.5% (active) | 28.1% (active) | 54.2% (active) | -47% | 63% (active) | -31.7% | 87.2% (active) | 91.5% (active)
15 | O=C(N/N=C/c1c(O)ccc2ccccc12)c1cccnc1 | 71.2% (active) | 81.2% (active) | 73.1% (active) | 80% (active) | 88.5% (active) | 102% (active) | 89.4% (active) | 86.1% (active) | 5.29% | 20.7%
16 | CC1CCC(C(C)C)C(OC(=O)Cn2c(-c3ccc(F)cc3)[n+](C)c3ccccc32)C1 (stereo not given) | 69.1% (active) | 45.8% (active) | 25.4% | 38.6% (active) | 23.7% | 108% (active) | 59.9% (active) | 93.7% (active) | 26.2% | 34.6%
17 | O=C(NCCc1ccccc1F)c1ccc2c(c1)OCCO2 | 67.2% (active) | 57.6% (active) | -11.5% | 54.6% (active) | 65.5% (active) | 55.3% (active) | 72.4% (active) | 60.5% (active) | 74.1% (active) | 89.9% (active)
18 | NC(=S)NN=Cc1nccc2c(C(F)(F)C(F)(F)C(F)(F)F)cccc12 | 93.5% (active) | 87.2% (active) | 85.5% (active) | 88.5% (active) | 92.3% (active) | 107% (active) | 95.6% (active) | 82.1% (active) | -16.1% | 18.2%
19 | COc1ccc([C@@]23Oc4cc(OC)cc(OC)c4[C@]2(O)[C@H](O)[C@H](C(=O)N(C)C)[C@H]3c2ccccc2)cc1 | 95.7% (active) | 93.7% (active) | 85.6% (active) | 92.9% (active) | 97.6% (active) | 111% (active) | 99.3% (active) | 98.2% (active) | 56.2% (active) | 68.6% (active)
20 | Cc1ccc(C(=O)O/N=C(\N)c2ccccn2)c(Cl)c1 | 28.7% | 11.1% | -47.4% | -23.7% | -22.8% | -86.9% | 4.43% | -54.1% | 50.6% (active) | 70.8% (active)
21 | Cc1c(/C(O)=C2/C(=O)C(=O)N(CCN3CCOCC3)C2c2ccccn2)cnn1-c1ccccc1 (stereo not given) | 62.5% (active) | 41.7% (active) | 54.5% (active) | 26.1% (active) | 68.9% (active) | 24.3% | 75.2% (active) | 12.3% | 68.5% (active) | 83.4% (active)
22 | Cc1[nH]c2ccccc2c(=O)c1C(=O)/C=C/c1ccccc1 | 76.1% (active) | 58% (active) | 73.7% (active) | 59.6% (active) | 76.2% (active) | 90.2% (active) | 82.9% (active) | 77.8% (active) | 39% (active) | 72.7% (active)
23 | OCC1OC(n2ccc3c2ncn2ncnc32)C(O)C1O (stereo not given) | 64.6% (active) | 44.2% (active) | 55.1% (active) | 38.2% (active) | 52.8% (active) | 49.2% (active) | 38.8% | 60.2% (active) | 12.2% | 46.4%
24 | CC(C)(C)c1ccc(-c2noc(CCC(N)=O)n2)cc1 | 65.2% (active) | 51.9% (active) | 59.7% (active) | 56.7% (active) | 58.9% (active) | 70% (active) | 60.8% (active) | 58.4% (active) | 83.6% (active) | 94.2% (active)
25 | Nc1nc(F)nc2c1ncn2[C@@H]1O[C@H](CO)[C@@H](O)[C@H]1O | 98% (active) | 93.4% (active) | 82.7% (active) | 94.4% (active) | 94.5% (active) | 108% (active) | 96.2% (active) | 98.7% (active) | 76.6% (active) | 77.6% (active)
26 | Cc1cc(C)c(C(=O)/C=C/c2cccc3ccccc23)c(=O)[nH]1 | 72.8% (active) | 56.7% (active) | 55.2% (active) | 63.5% (active) | 94% (active) | 110% (active) | 97.8% (active) | 94.3% (active) | 47.2% (active) | 65.3% (active)
27 | Cc1cc(C(=O)CSc2ccc(F)cc2)cc(C)c1OC(=S)N(C)C | 41.6% | 43.6% (active) | 2.12% | -8.86% | -28.6% | -65.3% | -23.4% | -17.3% | 22.6% | 65.7% (active)
28 | CC1CCc2nc(N)c(C#N)c(-c3cccnc3)c2C1 (stereo not given) | 66.7% (active) | 57.9% (active) | 68.7% (active) | 58.6% (active) | 42.3% (active) | 52.9% (active) | 46.1% (active) | 72.9% (active) | 15.6% | 53.9% (active)
29 | Cc1ccc(C(=O)Nc2sc(C)c(-c3ccccc3)c2C(N)=O)cc1[N+](=O)[O-] | 64% (active) | 50% (active) | 29.8% | 22.4% | 47.7% (active) | -41.3% | 38.9% | 10.9% | 71.9% (active) | 74.1% (active)
